Bioassay records from PubChem.
Pf growth 48h: P. falciparum growth inhibition at 48 hours (one generation). 310,000 tested, 5.9% active. AID 504832. P. falciparum luciferase growth in erythrocytes, 48 h. Potency, µM (titrated, usually from 28.7 µM), without a hit: at the highest dose activity change, negative = inhibition, most hits filed as inhibitors; active = well fitted inhibition curve with a large enough effect; inconclusive = small, poorly fitted or top-dose-only effect, or another doubt; inactive = no such curve, though single readings can be large or run the other way; note: potency is the fitted concentration of half-maximal effect; % is set by controls: 0 for no effect and ±100 for the full control effect
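Compounds are pin-transferred into medium, infected erythrocytes (2% hematocrit, 0.1% parasitemia final) are added, and plates sit one parasite generation at 37 C in 5% CO2. Detection reagent is then added and luminescence measured.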
Cycloheximide cs: counter-screen for Shiga toxin inhibitors: cycloheximide protein synthesis inhibition. cell reporter, cycloheximide protein synthesis inhibition counterscreen. 300,000 tested, 12% active. max response, %. AID 2314; in the data active = max response mostly above about 13%, no sharp cut-off; inactive = mostly below about 14%; note: read at 38.3 µM for the half of the compounds with a filed dose; 0% is about no effect
Pf growth 96h: P. falciparum growth inhibition at 96 hours. P. falciparum luciferase reporter growth, 96 h. Potency, µM (doses to about 28.7 µM), for inactives: top-dose activity change, negative = inhibition, most hits filed as inhibitors. 320,000 tested, 6.9% active. AID 504834; active = well fitted inhibition curve with a large enough effect; inconclusive = small, poorly fitted or top-dose-only effect, or another doubt; inactive = no such curve, though single readings can be large or run the other way; note: potency is the fitted concentration of half-maximal effect; % is set by controls: 0 for no effect and ±100 for the full control effect
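Infected RBCs, 2% Hct / 0.05% parasitemia final; luciferase-reporter P. falciparum; cpd 96 h, 37 C, 5% CO2; luciferase detection reagent; luminescence.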
SARS PLP yeast: inhibitors of SARS-CoV papain-like protease in yeast. S. cerevisiae expressing SARS-CoV PLpro, growth rescue. Potency, µM (series often up to 32.9 µM), for inactives: at the top dose activity, positive = growth rescue, actives largely listed as activators. 330,000 tested, 0.19% active; note: potency is the fitted concentration of half-maximal effect; 0% is about no effect; nearly all actives have a fitted effect of over 55% in size
NS1 inh: blocks influenza NS1 protein function; Potency, µM (top dose mostly 46.1 µM), inactives show at the top dose activity, positive = more growth; 270,000 tested, 0.4% active; note: potency is the fitted concentration of half-maximal effect; actives are rising curves; nearly all actives have a fitted effect of over 50% in size
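A cell-based growth assay was used: compounds that relieve NS1-induced slow growth of budding yeast raise OD600. Assay medium was yeast nitrogen base with ammonium sulphate and -URA supplement, pH 6.0, with 2% galactose.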
Shiga toxin inh: blocks Shiga toxin action in Vero cells; Vero cells, Shiga toxin protein synthesis inhibition reporter; inhibition, % at 38.7 µM; 290,000 tested, 9.2% active; AID 2315; in the data active = inhibition mostly above about 28%, no sharp cut-off; inactive = mostly below about 43%; note: 0% is about no effect
Active calls of the source: *; ? = inconclusive; nt = no result given; ! = not confirmed by another sample. Hits are enriched below; roughly 21% of the tested compounds scored in any of these assays. Unless noted, calls come from the whole dose curve.

SMILES	Pf growth 48h	Cycloheximide cs	Pf growth 96h	SARS PLP yeast	NS1 inh	Shiga toxin inh
COC(=O)CC1C(=O)NCCN1Cc1cn(-c2ccc(C)cc2)nc1-c1cccc(C)c1 (stereo unspecified)	?	19.9*	10.4µM*	0.8%	3.9%	45.5*
C=CCNc1cc(C(F)(F)F)nc(-c2ccccn2)n1	6.57µM*	4.0	4.15µM*	7.8%	11.6%	-4.8
FC(F)(F)c1ccc(NCc2ccccn2)nc1	nt	56.4*	115.2%	-1.9%	2.3%	96.7*
Cc1cc(=O)[nH]c2c(C)c(N)ccc12	2.1%	-3.7	?	-7.1%	1.6%	-3.4
CCOC(=O)c1[nH]cnc1C(=O)Nc1ccccc1OC	0.6%	10.6	20.9%	-0.8%	3.5%	22.2
COc1ccc(C(=O)NC2CCSc3ccccc32)cc1F (stereo unspecified)	?	12.9*	?	-0.8%	-17.0%	6.7
COc1cccc(C2OC(=O)c3ccccc3N2C(C)=O)c1OC(C)=O (stereo unspecified)	-7.4%	-1.3	11.7µM*	5.5%	5.3%	1.9
CCOC(=O)c1oc2cccc(OCC(O)CNC(C)C)c2c1C (stereo unspecified)	9.28µM*	5.3	1.31µM*	-5.6%	3.0%	10.8
O=C1C2C(C(=O)N1/N=C/c1ccco1)C1C=CC2C12CC2 (stereo unspecified)	28.3%	4.4	43.0%	4.9%	7.1%	16.6
COc1ccc(-c2c(C)nn(-c3ccccc3)c2NC(C)=O)cc1OC	4.6%	-2.8	109.9%	4.0%	?	8.9
Cc1ccc(C)c(CNC(=O)Nc2ccccc2)c1	117.4%	30.5*	136.2%	nt	1.4%	74.3*
Cc1ccccc1-n1c(-c2csc3ccccc23)n[nH]c1=S	-8.4%	0.3	-3.4%	-32.0%	12.3%	12.6
Cc1ccsc1/C=N/Nc1nc(Cl)c(Cl)cc1Cl	-8.0%	41.1*	156.4%	1.3%	-2.2%	45.1
O=C(COc1ccccc1)Nc1cccc2nsnc12	23.0%	65.7*	-14.3%	0.9%	-9.7%	35.4
O=C1C(C=NCc2ccncc2)=C(O)c2ccccc21	9.7%	49.4*	nt	-4.7%	-0.4%	102.5
CCOc1ccc(Cl)cc1S(=O)(=O)N1CCC(C(=O)NCC2CCCO2)CC1 (stereo unspecified)	9.9%	-7.6	7.3%	-2.3%	7.6%	2.0
CCOC(=O)Oc1c(OC)cc(C(=O)O[C@@H]2C[C@@H]3CN4CCc5c([nH]c6cc(OC)ccc56)[C@H]4C[C@@H]3[C@H](C(=O)OC)[C@H]2OC)cc1OC	2.62µM*	nt	2.94µM*	nt	nt	nt
Cc1nn(-c2ccccc2)c(C)c1NC(=O)COC(=O)Cc1ccccc1F	-8.1%	nt	23.2%	-5.9%	nt	nt
CSc1cccc(NC(=O)CCS(=O)(=O)c2cccc3nonc23)c1	9.7%	-1.6	204.2%	-12.1%	-2.8%	17.2
Nc1nc(N2CCN(C/C=C/c3ccccc3)CC2)nc2ccccc12	11.7µM*	-2.9	-2.2%	-1.3%	-9.8%	-8.9
CCCN(CCC)CCNC(=O)CCC(=O)Nc1ccc2nc(N3CCOCC3)cc(C)c2c1	63.3%	39.9*	?	3.6%	1.8%	75.4*
CC(=O)c1sc(N/N=C2\CC3CC2C(C)C3(C)C)nc1C (stereo unspecified)	-29.1%	34.2*	?	2.3%	7.2%	48.1*
COc1ccc(/C=N/NC(=O)c2ccccc2OC)cc1COc1ccccc1[N+](=O)[O-]	-14.3%	6.9	-16.6%	10.0%	-33.3%	7.4
COc1ccc(OC)c(CN2CCSCC2)c1	?	-1.6	-2.3%	4.7%	-4.6%	1.7
COc1ccccc1NC(=O)c1ccc(-c2ccccc2[N+](=O)[O-])o1	34.0%	59.7*	9.6%	7.0%	nt	114.8*
SMILES	Pf growth 48h	Cycloheximide cs	Pf growth 96h	SARS PLP yeast	NS1 inh	Shiga toxin inh
CCOc1ccc(C(=O)NCC(=O)N2CC=C(c3ccccc3)CC2)cc1OCC	?	nt	?	-0.4%	nt	nt
CC(C)c1ccc(S(=O)(=O)N2CCN(C(=O)C3CCCC3)CC2)cc1	5.1%	-2.4	-19.2%	-4.9%	-5.2%	-6.1
O=C(O)/C(=C/c1ccco1)NC(=O)c1ccc(Br)o1	?	-2.9	13.1µM*	-0.9%	7.0%	-58.7
COCCN1C(=O)c2ccccc2C(C(=O)NCc2ccco2)C1c1c[nH]c2ccccc12 (stereo unspecified)	?	-3.1	-0.3%	-1.6%	-10.9%	-1.5
CCOC(=O)COc1ccc(Br)cc1C1NC(=O)NC(C)=C1C(=O)NCc1ccccc1 (stereo unspecified)	28.1%	-2.5	?	-9.8%	-5.3%	-4.7
CC1(C)CC(=O)C2=C(C1)Nc1ncnn1C2c1cccs1 (stereo unspecified)	-3.7%	1.5	-4.6%	1.3%	nt	-10.8
CCOc1ccc(N2C(=O)c3cccnc3C2=O)cc1	43.7%	2.5	1.85µM*	0.4%	-20.8%	-1.6
COc1cccc(N2CCN(S(=O)(=O)c3ccc4c(c3)oc(=O)n4C)CC2)c1	6.4%	16.6*	?	-2.5%	-1.4%	15.4
O=C(/C=C/Nc1ccc([N+](=O)[O-])cc1Br)c1cccc2ccccc12	204.1%	20.0*	400.0%	3.8%	6.2%	42.4
Cc1ccccc1NC(=O)c1cccc(C(F)(F)F)c1	-2.1%	-2.4	44.6%	-6.8%	1.8%	-5.8
COc1ccc(-c2nc(CN3CCCCC3CCc3ccccn3)c(C)o2)cc1 (stereo unspecified)	?	-3.0	?	0.7%	4.9%	31.4
Cc1ccc(C(=O)NCc2ccccc2)c(F)c1F	12.7%	13.7	18.5%	0.0%	-3.1%	64.7*
CCN(CC)CCNC(C(=O)OCCC(C)C)c1ccccc1 (stereo unspecified)	16.9µM*	nt	13.5µM*	nt	nt	nt
COc1ccc(C2=NN(C(=O)c3ccncc3)C(c3ccccc3O)C2)cc1 (stereo unspecified)	?	10.0	?	nt	-14.6%	14.1
CCOC(=O)C(=O)NCC(c1cccs1)S(=O)(=O)c1ccc(C)cc1 (stereo unspecified)	-0.6%	nt	?	-4.1%	nt	nt
CCOC(=O)c1sc2nc3c(cc2c1N)COC(C)(C)C3	270.2%	38.0*	14.8%	-13.9%	-9.8%	28.5*
O=C(Nc1nnc(-c2cccs2)o1)c1cccc(Oc2ccccc2)c1	nt	1.1	?	-27.3%	-253.6%	25.7
Cc1ccccc1-n1c(-c2csc(C)c2C)n[nH]c1=S	9.7%	16.6*	4.5%	23.1%	15.3%	45.7*
O=C(Nc1ccc(Cl)cc1)c1ccc(OC2CSC2)cc1	68.1%	18.0*	?	-1.8%	nt	66.0
COC1=C(OC)C(=O)C(CCCCCCCCCCO)=C(C)C1=O	?	-7.5	6.01µM*	-17.2%	nt	6.0
CCNC(=S)N(CCc1c(C)[nH]c2ccccc12)Cc1cc(OC)c(OC)c(OC)c1	?	-3.8	?	1.7%	-14.4%	-19.2
